Compound activity: PubChem BioAssay, several laboratories
SSB-PriA inh = inhibitors of Klebsiella pneumoniae PriA binding to SSB C-terminal tail, primary screen, biochemical, AlphaScreen. 0.6% of 430,000 active. inhibition, % at 33 µM. AID 1272365, 2023. AlphaScreen SSBct-PriA binding, biotinylated peptide. PriA–SSB C-terminal tail interaction (Klebsiella pneumoniae); in the data active = inhibition mostly above about 37%, no sharp cut-off; inactive = mostly below about 20%;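 also: plate controls were negative control peptide for no effect and reference peptide for full effect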
UGM FP inh = M. tuberculosis UGM enzyme inhibitors, primary screen, biochemical, fluorescence polarization, single point. UDP-galactopyranose mutase (Mycobacterium tuberculosis (strain ATCC 25618 / H37Rv)), …. 0.06% of 320,000 active. inhibition, % at 10 µM. AID 504406, 2011. purified UGM, fluorescence polarization probe displacement; in the data active = inhibition above about 10%, passing the limit was not always enough
FadD28 FP inh = inhibitors of FadD28 bisubstrate probe binding, primary screen, biochemical, fluorescence polarization, single point; Mycobacterium tuberculosis FadD28 fatty-acid-AMP ligase; inhibition, % at 12.5 µM; 0.22% of 360,000 active; AID 588549, 2011; in the data active = inhibition above about 8.5%, passing the limit was not always enough
PrP UTR inh = inhibition of PrP 5' UTR reporter expression; cell-based PrP 5' UTR mRNA reporter, plate reader; inhibition, % (concentration not given with the values); 0.35% of 340,000 active; AID 488862, 2010; in the data active = inhibition above about 52%; also: 0 = median of the neutral control wells
Rv3671c inh = Rv3671c serine protease inhibitors, primary screen, biochemical, fluorescence polarization, M. tuberculosis H37Rv; P9WHR9; 0.048% of 320,000 active; inhibition, % at 5.96 µM; in the data active = inhibition above about 38%;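 also: extracellular domain of Rv3671c used as enzyme; 0% = enzyme with DMSO and 100% = no enzyme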
Target sequence (P9WHR9 whole entry, looked up, the tested form may be a part): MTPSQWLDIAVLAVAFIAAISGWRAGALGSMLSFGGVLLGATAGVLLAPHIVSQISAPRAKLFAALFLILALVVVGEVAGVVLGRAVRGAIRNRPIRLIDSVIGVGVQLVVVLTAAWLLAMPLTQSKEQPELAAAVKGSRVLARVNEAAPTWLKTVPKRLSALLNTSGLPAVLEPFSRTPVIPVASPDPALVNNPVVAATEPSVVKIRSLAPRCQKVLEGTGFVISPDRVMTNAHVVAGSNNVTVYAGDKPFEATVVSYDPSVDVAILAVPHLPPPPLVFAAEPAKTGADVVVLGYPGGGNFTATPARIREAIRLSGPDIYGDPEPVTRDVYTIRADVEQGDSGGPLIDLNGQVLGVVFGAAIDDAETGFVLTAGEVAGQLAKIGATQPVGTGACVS
PrPC surface inh = inhibitors of human cell surface prion protein PrPC, primary screen, cell-based, TR-FRET | Major prion protein (Homo sapiens), P04156 | TR-FRET read-out | inhibition, % at 13.8 µM | 0.43% of 370,000 active | AID 720596, 2013; in the data active = inhibition above about 24%; also: 0% = median of the test wells and 100% = reference compound wells
Starred values were filed as active, the others as inactive; / = no result given. A selection: hits, their analogues and other compounds. The true share with any hit is near 1.2%.

SMILES	SSB-PriA inh	UGM FP inh	FadD28 FP inh	PrP UTR inh	Rv3671c inh	PrPC surface inh
O=C1OCC2=C1C(c1ccc(F)cc1)c1cc3c(cc1N2)OCO3 (centres undefined)	-18.1	/	-1.6	49.8	/	12.8
CSc1cccc(Nc2ccc(S(=O)(=O)N3CCOCC3)cc2[N+](=O)[O-])c1	38.4*	0.2	/	0.8	1.0	-30.6
O=C(O)CCCN1C(=O)/C(=C/c2ccc(-c3nc4ccccc4s3)o2)SC1=S	-11.4	-0.2	8.6*	-106.7	-4.2	2.0
O=C(Nc1ccc(F)c(Cl)c1)Nc1c[nH]c2ccccc12	54.0*	/	/	/	/	/
Cn1cc(CC(=O)Nc2nc3c(s2)C(=O)NCCC3)c2ccccc21	0.0	/	/	/	/	/
CCC(=C(c1ccc(OC)cc1)c1ccc(OC)cc1)c1cn(CC(O)CN2CCN(C)CC2)c2ccccc12 (centres undefined)	55.5*	-2.2	-0.8	-27.2	15.6	-22.5
O=C(CN1C(=O)CCC1=O)Nc1ccccc1Cc1nc(-c2ccco2)no1	-11.0	/	/	/	/	/
COc1ccc(N2C(=O)NC(=O)/C(=C/c3ccc([N+](=O)[O-])s3)C2=O)cc1	14.2	0.3	35.0*	/	-16.4	-1.1
C/C(=C\c1ccc(N)cc1)c1nc2ccccc2[nH]1	-11.2	-1.6	-0.7	-74.0	-0.3	4.9
c1c2c(cc3sc(N4CCN(c5nc6cc7c(cc6s5)OCCO7)CC4)nc13)OCCO2	-1.0	/	/	/	/	/
O=C(COc1ccccc1F)N1CC(C(=O)N2CCN(c3ccccn3)CC2)C1	-20.0	/	/	/	/	/
O=C(CSc1ncc(-c2ccc(Cl)c(Cl)c2)n1-c1ccc(OC(F)F)cc1)N1CCCC1	38.0*	/	/	/	/	/
CCCCCCCCCCCCCCC[C@@H](O)[C@@H](N)CO	-2.1	/	47.9*	-10.1	/	9.9
Cc1noc(C2CCCN2C(=O)NCCCc2ccccc2)n1 (centres undefined)	54.0*	/	/	/	/	/
O=C(c1ccc(F)cc1Cl)N1CCC(Cn2cccn2)CC1	37.0*	/	/	/	/	/
CC(C)C(=O)Nc1nc(-c2ccccn2)cs1	73.8*	/	/	/	/	/
CCN(C[C@H]1N[C@@](Cc2ccccc2)(C(=O)OC)[C@H]2C(=O)N(Cc3ccccc3)C(=O)[C@@H]12)S(=O)(=O)c1ccc(C(C)(C)C)cc1	-3.5	1.2	-0.5	-10.4	6.1	-1.2
COc1ccnc(CSC(N)=Nc2ccccc2C(F)(F)F)c1	5.4	-0.2	-4.5	-21.7	-4.1	-3.9
CCOc1ccc(-c2cc(=O)n(CC(=O)NCc3cccs3)cn2)cc1	-15.0	/	/	/	/	/
COc1ccccc1NC(=O)C1=C(C)Nc2nc(-c3cccs3)nn2C1c1cccc(O)c1 (centres undefined)	-11.1	0.4	-3.5	-24.5	-6.1	-8.5
CCOC(=O)c1c(C)[nH]c(C2=NNC(=Nc3ccccc3OC)SC2)c1C	53.5*	-1.9	-0.6	-93.0	12.9	-2.7
CCOc1ccccc1-n1nncc1SCC(=O)NC(C)C	0.0	/	/	/	/	/
O=C(NC=NOCc1cccc(C(F)(F)F)c1)N1OC[C@@H]2COc3ccc4ccccc4c3[C@@H]21	44.5*	/	/	/	/	/
O=C(Nn1c(O)c(C=C2N=c3ccccc3=N2)sc1=S)c1ccc(Cl)cc1	-8.2	-1.9	48.2*	-16.0	-14.7	-0.8
O=C(c1cccs1)N1N=C(c2ccccc2)CC1c1ccc2nccnc2c1 (centres undefined)	37.0*	/	/	/	/	/
SMILES	SSB-PriA inh	UGM FP inh	FadD28 FP inh	PrP UTR inh	Rv3671c inh	PrPC surface inh
COc1ccc(NC(=S)NCc2ccc3c(c2)cc(C)n3C)cc1	74.7*	-0.6	-2.9	-5.6	7.6	-10.6
COc1ccccc1C(C)Nc1ccc(S(=O)(=O)N2CCN(C)CC2)cc1[N+](=O)[O-] (centres undefined)	56.6*	2.0	0.4	/	-4.8	-14.3
CN(C)CCCN(C(=O)c1ccc(S(=O)(=O)N2CCc3ccccc32)cc1)c1nc2c(Cl)cccc2s1	46.4*	-1.2	-2.3	-10.1	-0.1	-8.5
Brc1ccc(C=Nc2ccc(Nc3ccccc3)cc2)s1	88.2*	-1.5	-5.9	-7.4	-10.3	/
c1ccc(-c2ccc(SCc3cccnc3)nn2)nc1	76.5*	1.6	0.8	-27.9	7.0	-4.7
Oc1ccccc1Nc1nc(NCc2ccccc2)c2ccccc2n1	49.7*	0.6	-21.4	-17.6	2.3	0.8
COc1ccc(CCC(=O)Nc2cc(C)nn2-c2nc3c(cnn3-c3cccc(C)c3C)c(=O)[nH]2)cc1	-3.0	/	/	/	/	/
